Compounds with a hit are over-represented: about 2.8% of the library has one in this group of screens.
HepG2 viability – HepG2 cytotoxicity, counter-screen for TGF-b inhibitors; HepG2 CAGA-GFP viability, ATP luminescence, 18 h; Potency, µM (doses to about 46.1 µM), without a hit: at the highest dose activity change, negative = cytotoxicity, usual class: cytotoxic; actives 0.76% (n = 410,000); further: potency means the concentration at half of the fitted maximal effect
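CellTiter-Glo luminescence gave cytotoxicity after 18 hours at 37 degrees C. The cells were HepG2 CAGA-GFP in 1% FBS DMEM, stimulated with 500 pg/mL TGF-beta after compound addition. %Activity was normalised to no-cell wells (complete cell-killing) and DMSO (no toxicity), and curves were fitted and classified.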
TGFb SMAD3 inh – TGF-b pathway inhibition; HepG2 CAGA-GFP TGF-b/SMAD3 reporter, GFP fluorescence, 18 h; TGF-beta stimulated, 500 pg/mL final; Potency, µM (doses to about 46.1 µM), inactives show at the highest dose activity, negative = inhibition, usual class: inhibitors; actives 1.2% (n = 410,000); AID 588855; further: potency means the concentration at half of the fitted maximal effect; on the % scale 0 is the no-effect control and ±100 the full control effect; nearly all actives have a fitted effect of over 65% in size
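HEPG2 CAGA-GFP, 1000 cells/well; 2 h settle, 37 C; cpd via pin tool; TGF-b 500 pg/mL final; 18 h, 37 C; GFP imaging ex488/em500-530; %Activity normalised to -TGF-b and +DMSO controls; CRC fit, curve class.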
Six1-Eya2 inh – blocks human Six1 binding to Eya2; AID 651725; Q15475+O00167; AlphaScreen GST-Six1/His-Eya2 binding, biochemical; stronger effect = lower value; actives 0.56% (n = 360,000); activity change, % (test concentration not listed); in the data active means activity change below about -65%; inconclusive means mostly about -30% to -63%; further: on the % scale 0 is the no-effect control and ±100 the full control effect
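Compounds are tested against tagged Six1 and Eya2 proteins bridged by glutathione donor and nickel acceptor beads; after a one-hour incubation at 37 °C without light, AlphaScreen emission is recorded.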
CtBP-E1A blk – blocks the CtBP interaction with E1A | AlphaScreen GST-E1A/His-CtBP binding, 1536-well; stronger effect = lower value | activity change, % (test concentration not listed) | actives 0.49% (n = 340,000) | AID 651724; in the data active means activity change below about -65%; inconclusive means mostly about -30% to -63%; further: on the % scale 0 is the no-effect control and ±100 the full control effect
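GST-E1A and His-tagged CtBP (125 nM each as 5X stock) were preincubated with pin-transferred compound for 2 h at 37 °C in the dark, then glutathione donor and nickel acceptor beads were added for 1 h before AlphaScreen reading.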
S2 tox – reduces viability in counter-screen for ATXN expression inhibitors; S2 cells (HEK-293 line with an ATXN2-luciferase reporter) viability, CellTiter-Fluor protease fluorescence, 24 h; actives 0.49% (n = 400,000); Potency, µM (doses to about 56.7 µM), hits mostly cytotoxic; further: potency means the concentration at half of the fitted maximal effect; nearly all actives have a fitted effect of over 40% in size
ATXN2 expr inh – reduces ATXN2 reporter expression in HEK-293 cells. HEK-293 ATXN2-luciferase reporter, luminescence, 24 h. Potency, µM (highest dose often 57 µM), for the others: at the highest dose activity change, negative = inhibition, actives largely listed as inhibitors. actives 0.72% (n = 360,000). AID 1745845; further: potency means the concentration at half of the fitted maximal effect; on the % scale 0 is the no-effect control and ±100 the full control effect; nearly all actives have a fitted effect of over 55% in size
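qHTS (up to 57 uM final) was run with 24 h compound exposure of reporter cells at 37 °C. Each well was multiplexed: SteadyGlo luminescence measured ATXN2-luciferase expression after a fluorogenic Gly-Phe-AFC viability readout (25 uM final).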
* hit, by the source's call; i = inactive; u = inconclusive; x = no result shown; [ ] = another dose, or the depositor's remark. Unless noted, the call rests on the fitted dose curve; in most records, active means well fitted curve in the direction sought with a large enough effect; inconclusive means small, poorly fitted or top-dose-only effect, or another doubt; inactive means no such curve, though single readings can be large; an effect the other way counts as inactive or inconclusive.

SMILES	HepG2 viability	TGFb SMAD3 inh	Six1-Eya2 inh	CtBP-E1A blk	S2 tox	ATXN2 expr inh
O=C(Nc1ccncc1)Nc1cccc(Cl)c1	-24.0%	-11.9%	-0.7	0.0	i	-19.1%
COc1ccc(NC(=O)c2oc3ccc(S(=O)(=O)N4CCCCC4)cc3c2C)cc1	20.5%	49.3%	x	x	i	-13.9%
Cn1nc(-c2ccccn2)nc2c(=O)n(C)c(=O)nc1-2	2.82µM*	2.24µM*	-28.3	u	x	u
Cc1nn(-c2ccccc2)c2c1C(c1ccncc1)C(C#N)=C(N)O2 (stereo not drawn)	-1.7%	-9.6%	-17.5	-14.3	i	u
CCNc1ccc(Br)cc(C(=O)/C=C/c2ccc(Cl)cc2Cl)c1=O	-68.5%	-3.1%	-1.0	-8.7	u	31.6µM*
COc1ccc(OC)c(Nc2c3ccccc3nc3ccccc23)c1	-26.6%	12.6µM*	-26.6	u	14.1µM*	11.2µM*
COc1ccccc1C(=O)Nc1ccc2nc(SCCOc3ccccc3C)sc2c1	-41.0%	-1.0%	x	x	i	-0.8%
O=C(COc1ccccc1)N/N=C/c1ccc([N+](=O)[O-])o1	11.2µM*	11.2µM*	-5.6	x	u	x
Cc1ccccc1C(=O)c1cccn1CC(=O)NCCN1CCN(c2cccc(C)c2C)CC1	12.6µM*	u	u	-28.6	u	u
c1ccc2c(c1)ccn2-n1ccc2ccccc21	-57.5%	15.8µM*	x	x	x	x
CCOC(=O)CN(C(=O)CSc1nnc2c(n1)[nH]c1ccc(F)cc12)c1ccccc1	-27.9%	1.3%	-65.8*	-69.5*	i	-3.9%
Cc1ccc(-c2nnc(SCC(=O)NC3CCCC3)nc2-c2ccc(C)cc2)cc1	-6.8%	u	x	x	i	5.6%
C/C(=N\NC(=O)c1c(Cl)cnn1C)c1ccc(NC(=O)c2ccncc2)cc1	10µM*	4.0%	-21.2	3.7	i	-21.6%
COc1ccc(OC)c(/C=C/c2cc3ccccc3cn2)c1	-21.5%	u	x	x	x	x
CSS(=O)(=O)c1cccc2cccnc12	-21.5%	u	u	-70.1*	i	-13.2%
C=C1C(=O)[C@]23C[C@H]1CC[C@H]2[C@]1(C)[C@@H](OC(C)=O)CC[C@@](C)(C(=O)O)[C@H]1C[C@@H]3OC(C)=O	-85.5%	10µM*	2.1	0.0	u	17.8µM*
Cn1ncc2c(Nc3cccc(C#N)c3)ncnc21	1.4%	-2.3%	x	x	x	x
Cc1ccc(NC(=O)C(Nc2ccccc2)c2ccccc2)cc1 (stereo not drawn)	-8.1%	-10.0%	1.2	-2.0	i	-15.3%
C=CCn1c(O)c(N=NC(=S)Nc2cccc(OC)c2)c2ccccc21	-23.2%	-24.7%	u	u	i	-41.8%
NS(=O)(=O)c1cc(C(=O)OCC(=O)Nc2ccccc2[N+](=O)[O-])ccc1Cl	-11.8%	10.0%	-4.3	-0.3	i	-3.8%
O=C(O)c1ccccc1-c1c2cc(I)c(=O)c(I)c-2oc2c(I)c(O)c(I)cc12	-13.2%	30.8%	u	u	4.47µM*	-23.8%
CSc1ccc2cc(CNCc3ccccc3F)c(N3CCCC(CO)C3)nc2c1 (stereo not drawn)	x	x	x	x	i	x
COc1ccc(OC)c(NC2=NC3(CCCCC3)N=C(N)N2)c1	0.2%	-0.3%	-83.7*	-73.2*	i	-0.8%
Cc1ccc(S(=O)(=O)NCC(Nc2cccc(Cl)c2)c2ccccc2)cc1 (stereo not drawn)	17.8µM*	11.2µM*	x	x	i	u
COc1ccc(NC(=O)C2CCCN(S(=O)(=O)c3ccc4c(c3)CCCN4C(C)=O)C2)cc1 (stereo not drawn)	0.5%	-2.2%	-7.3	-6.4	i	-4.8%
SMILES	HepG2 viability	TGFb SMAD3 inh	Six1-Eya2 inh	CtBP-E1A blk	S2 tox	ATXN2 expr inh
Cc1nnc(N2CCN(c3ccc(Cl)cc3)CC2)c2c1nnn2Cc1ccc(F)cc1	-4.3%	0.7%	x	x	i	16.3%
CCN(CCCNC(=O)c1cc2c(=O)[nH]c3ccc(C)cc3c2s1)Cc1ccccc1	12.6µM*	11.2µM*	x	x	u	u
COc1ccc(/C=N/NC(=O)c2nc(-c3ccccc3)n(-c3ccccc3)n2)c(O)c1	-5.2%	0.0%	u	u	i	3.98µM*
Cc1cc(N=Nc2ccccc2C(=O)O)c(C)c(C)c1O	-4.9%	-0.2%	-6.7	-8.1	12.6µM*	-4.4%
CCOc1ccc2nc(NC3=NC(C)(C)C=C(C)N3)nc(C)c2c1	-33.0%	u	-6.7	-9.7	u	u
Cc1ncc2c(c1CNC(=O)c1ccc3c(c1)OCO3)CCN(C(=O)c1coc3c1C(=O)CCC3)C2	x	x	x	x	i	x
CN(C(=O)CSc1n[nH]c(-c2cccs2)n1)C1CCS(=O)(=O)C1 (stereo not drawn)	11.2µM*	7.0%	10.0	14.2	i	2.6%
COC(=O)c1ccc(C(=O)NCC2Cc3cc(F)cc(-c4cncnc4)c3O2)cc1 (stereo not drawn)	x	x	x	x	i	x
CC1CCN(Cc2c(C(=O)N/N=C/c3ccccc3O)nnn2-c2nonc2N)CC1	-11.9%	-25.6%	-1.4	-17.3	i	3.16µM*
N#CCNC(=O)c1ccc(-c2ccnc(Nc3ccc(N4CCOCC4)cc3)n2)cc1	x	x	x	x	x	19.3µM*
CCCCC/C=C/C1=CC(=O)C[C@H](c2ccc(OC)c(OC)c2)C1	-18.1%	u	0.5	-10.4	u	22.4µM*
Cc1[nH]c2ccccc2c1C(c1c[nH]c2ccccc12)c1c(C)[nH]c2ccccc12	-46.8%	15.8µM*	x	x	x	x
O=C(Nc1ccccc1O)c1cc(S(=O)(=O)N2CCOCC2)c(Cl)cc1Cl	-41.3%	u	-21.1	u	i	-5.8%
COc1ccc([C@H]2C[C@H](O)[C@@H](n3cc(-c4ccc(F)cc4)nn3)CN2Cc2cccs2)cc1	-103.4%	u	-11.0	0.0	28.2µM*	15.8µM*
CC(=O)Nc1ccc(NC(=O)c2ccc(S(=O)(=O)N(C)c3ccccc3)cc2)cc1	-28.9%	-14.1%	-6.5	x	u	x
Nc1nc(=S)c2[nH]c(=S)[nH]c2[nH]1	-15.4%	-4.4%	-8.7	-1.0	i	-22.4%
COc1ccc(C=C2CS(=O)(=O)CC(=Cc3ccc(OC)cc3)C2=O)cc1	-81.6%	5.01µM*	-1.5	-0.9	u	x
C[C@H](c1ccc(F)cc1CCCC(=O)O)N(c1cc(F)ccc1F)S(=O)(=O)c1ccc(Cl)cc1	x	x	x	x	x	16.6%
COc1ccc(NC(=O)/C(Cl)=C(/Cl)S(=O)(=O)Cc2ccccc2)cn1	6.31µM*	u	-11.8	-11.8	14.1µM*	12.6µM*
